# Reference: PubChem BioAssay AID504834 (National Center for Advancing Translational Sciences (NCATS), 2011)
# The whole screen tested about 320,000 compounds, of which about 22,000 (6.9%) were called active. A call without a number means that no potency is given here. Not shown: some 27% with an inconclusive outcome. Calls follow the shape of the dose curve; as a rule, active = well fitted inhibition curve with a large enough effect; inconclusive = small, poorly fitted or top-dose-only effect, or another doubt; inactive = no such curve, though single readings can be large or run the other way. Many of the other results were omitted from the sample, so actives are more common in it than they were.
# Assay: Primary qHTS for delayed death inhibitors of the malarial parasite plastid, 96 hour incubation
# Conditions: P. falciparum luciferase reporter growth; series mostly up to 28.7 µM
# Summary of the method: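 Delayed-death screen, second-generation endpoint: infected erythrocytes, 2% hematocrit, 0.05% parasitemia final; 96 hours at 37 C, 5% CO2; luciferase detection reagent; luminescence decrease equals reduced growth.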
# Potency is read from the fitted curve at half-maximal effect.
row,SMILES,Potency
1,CC/C(=N\NC(=O)c1c(C)nc2ccccn12)c1ccc(Cl)cc1,inactive
2,COC(=O)c1ccc(COC(=O)c2cnc(Cl)c(Cl)c2)cc1,inactive
3,CC(C)(C)C(=O)Nc1c(Br)c(C2CC2)nn1-c1ccccc1,inactive
4,COc1ccc(Cl)cc1NC(=O)NCC1CCN(Cc2ccccc2F)CC1,inactive
5,CC(C)C[C@H](CO)Nc1nc(N(C)c2cccc(Cl)c2)c2ncn(C(C)C)c2n1,13.1 µM (active)
6,Cc1ccc(OCC(=O)Nc2ccc(S(=O)(=O)Nc3ccccn3)cc2)cc1,inactive
7,O=C(O)c1ccc(/C=C2\SC(=S)N(NC(=O)c3ccc(Br)cc3)C2=O)cc1,inactive
8,CCCCNC(=S)N/N=C1\CCCCc2ccccc21,9.28 µM (active)
9,COc1cccc(N2CC(NC(=O)c3ccc4ccccc4c3)CC2=O)c1 (centres undefined),inactive
10,O=C(NCc1ccncc1)c1cccc(NS(=O)(=O)c2ccc(F)c(F)c2)c1,inactive
11,CCOc1ccc(NC(=S)N2CCC(NC(=O)c3ccccc3)CC2)cc1,inactive
12,Cc1cccc(Cn2c(SCCO)nc3c2c(=O)n(C)c(=O)n3C)c1,inactive
13,O=C(CCC1CCCCC1)Nc1cc(C(F)(F)F)ccc1N1CCOCC1,13.1 µM (active)
14,CCNS(=O)(=O)c1ccc(CCC(=O)N2CCN(c3ccc(OC)cc3)CC2)cc1,inactive
15,Cc1ccc(OCCNC(=O)CNC(=O)c2ccc(C)c(C)c2)cc1,inactive
16,CCC(C)NC(=O)C1c2ccccc2C(=O)N1Cc1ccccc1 (centres undefined),inactive
17,Cc1nccn1CCCNC(=O)CC1C(=O)NCCN1Cc1ccc(Cl)c(F)c1 (centres undefined),inactive
18,COc1ccccc1CSc1nc2ccccc2[nH]1,inactive
19,Cc1ccc(Oc2nc3ccccc3n3c(C)nnc23)cc1,inactive
20,NC(=S)Nc1c(Cl)cccc1Cl,inactive
21,Cc1cnc(NC(=O)CSc2nnc(C)s2)s1,inactive
22,CCOCC(=O)Nc1sc2c(c1C(=O)OCC)CCCC2,inactive
23,CCCN(CCC)S(=O)(=O)c1ccc(C(=O)NNC(=O)c2cc(OC)c(OC)c(OC)c2)cc1,inactive
24,COc1cccc(CNS(=O)(=O)c2ccc3c(c2)CC(C)N3C(C)=O)c1 (centres undefined),10.4 µM (active)
25,CCc1nnc(NC(=O)Cc2cccs2)s1,inactive
26,CC1CCC(N2CC(=O)N(Cc3ccc4c(c3)OCO4)C(c3ccc(F)cc3)C2=O)CC1 (centres undefined),9.28 µM (active)

row,SMILES,Potency
1,COC(=O)CNC(=O)c1ccccc1F,inactive
2,COc1cnc(-c2ccccn2)nc1Oc1ccc(C(C)(C)C)cc1,0.329 µM (active)
3,COc1ccccc1C(=O)COC(=O)CSCC(=O)Nc1cc(C)on1,inactive
4,Cc1ccn2c(=O)nc(SCC(=O)NCc3ccc(F)cc3)nc2c1,inactive
5,COc1ccc(NS(=O)(=O)c2ccc(N3CCOCC3)c(NC(=O)c3ccccc3Br)c2)cc1,9.28 µM (active)
6,COCCOC(=O)c1[nH]c2c(c1C)C(=O)CC(c1ccc(OC)cc1)C2 (centres undefined),inactive
7,COc1ccc2c(C)c(CCC(=O)NC3CC3)c(=O)oc2c1C,4.15 µM (active)
8,Cc1ccc(-n2cnc3ncnc(-c4ccccc4)c32)cc1,inactive
9,CC1CC(=O)Nc2ccccc2N1C(=O)COc1ccc2cc(Br)ccc2c1 (centres undefined),inactive
10,O=C(/C=C/c1cccc(F)c1)NC1CC1,inactive
11,CCC1(C)Cc2c(sc3[nH]c(=S)n(Cc4ccccc4)c(=O)c23)CO1 (centres undefined),inactive
12,O=C1C=C(c2cccc(Br)c2)C[C@@H](c2ccc(F)cc2)C1,2.33 µM (active)
13,COc1cc2c(cc1OC)C(c1cccc([N+](=O)[O-])c1)=NCC2,inactive
14,O=C(Nn1cnc2ccccc2c1=O)c1ccccc1,inactive
15,Cc1ccc(CN2CC(C(=O)NNC(=O)Cn3ccc(C(F)(F)F)n3)CC2=O)cc1 (centres undefined),inactive
16,CC(NS(=O)(=O)c1ccccc1)c1n[nH]c(=S)n1-c1ccccc1 (centres undefined),inactive
17,O=C(NCCS(=O)(=O)N1CCN(c2ccccc2)CC1)c1ccco1,inactive
18,Cc1ccsc1/C=N/NC(=O)Cc1cc(=O)[nH][nH]1,inactive
19,CCOC(=O)c1ccc(NC(=O)c2nc[nH]c2C(=O)N[C@@H](CCCCNC(=O)OC(C)(C)C)C(=O)OC(C)(C)C)cc1,5.86 µM (active)
20,O=C(Cc1cccc2ccccc12)NCCC1=CCCCC1,inactive
21,COC(=O)C1C(=O)c2c([nH]c(C(=O)OCCSC)c2C)CC1C (centres undefined),3.7 µM (active)
22,Cc1cccc(NC(=O)CN2CCN(CC(=O)NCC3(N4CCCCC4)CCCCC3)CC2)c1C,inactive
23,Cc1ccc(S(=O)(=O)N2[C@@H](c3ccccc3F)C(C(=O)O)=CC[C@H]2c2ccc(Cl)cc2)cc1,inactive
24,Cc1ccc(NC(=O)C/C(N)=N/O)cc1Cl,inactive
25,CCn1nccc1C(=O)Nc1ccc(S(=O)(=O)NC23CC4CC(CC(C4)C2)C3)cc1,6.57 µM (active)
26,Cc1cccc(N2C(=O)N3[C@H](c4ccc(F)cc4)[C@@H]4C(=O)N(C5CCCCC5)C(=O)[C@@H]4[C@]3(Cc3ccccc3)C2=O)c1,13.1 µM (active)

row,SMILES,Potency
1,CC(=O)C1=C(C)NC(=O)NC1c1ccc2c(c1)OCO2 (centres undefined),inactive
2,O=C(CCNS(=O)(=O)c1ccccc1C(F)(F)F)Nc1ccncc1,inactive
3,COc1ccc(CCNC(=O)CCCCCNC(=O)N2CCn3c2nc2ccccc23)cc1OC,14.7 µM (active)
4,O=C(O)CCn1c(Cc2ccccc2)nc2ccccc21,inactive
5,CCOC(=O)C1(CCOc2ccccc2)CCN(Cc2cc(OC)cc(OC)c2)CC1,inactive
6,CCN1C(=O)[C@@H]2[C@@H](c3ccc(-c4ccc(OC)cc4)c(OC)c3)N3CCC[C@@]3(C(=O)OC)[C@@H]2C1=O,10.4 µM (active)
7,CCOC(=O)c1c(-c2ccc(C)cc2C)csc1NC(=O)CSc1nnnn1C,inactive
8,CN1CCN(c2ccccc2NC(=O)COc2ccc(C3CCCCC3)cc2)CC1,inactive
9,O=C(CS(=O)(=O)c1ccccc1)Nc1ccc(S(=O)(=O)Nc2ccccn2)cc1,inactive
10,Cc1c(C(=O)NC(C)C2CC3CCC2C3)cccc1[N+](=O)[O-] (centres undefined),inactive
11,CCCCCn1c(=O)[nH]c2cc(C(=O)NCCCN3CCCCC3C)ccc2c1=O (centres undefined),inactive
12,Cc1ccc(S(=O)(=O)NCCC(=O)Nc2ccc(C)c(Cl)c2)cc1C,inactive
13,CC12CN3CCN(CC(C3)/C1=N\NC(=O)c1ccccc1N)C2,inactive
14,NC(=O)COC(=O)/C=C/c1ccc2ccccc2n1,inactive
15,Cc1ccc(-c2csc(NNC(=O)c3ccccc3)n2)cc1,3.7 µM (active)
16,COC(=O)c1cc(OCC(=O)NC2CCCc3ccccc32)cc(C(=O)OC)c1 (centres undefined),inactive
17,Cc1ccc(CN2C(=O)CCC2C(=O)NCCCN2CCCCC2C)cc1 (centres undefined),inactive
18,COc1cccc(C(=O)NCCS(=O)(=O)NCC2CCCO2)c1 (centres undefined),inactive
19,CC(=O)N1CC(=O)N(CC(=O)Nc2ccc(Br)cc2)C1=S,inactive
20,COc1cc(C(=O)NNC(=O)CN2C(=O)NC3(CCCC3)C2=O)cc(OC)c1OC,inactive
21,Cc1nn(CC(=O)N/N=C/c2ccc(F)cc2)c(C)c1[N+](=O)[O-],inactive
22,CC(=O)C1=C(O)C(=O)N(c2ccc(Br)cc2)C1c1ccc([N+](=O)[O-])cc1 (centres undefined),inactive
23,CCc1ccc(N2CC(C(=O)Nc3ccc(S(=O)(=O)Nc4nccs4)cc3)CC2=O)cc1 (centres undefined),inactive
24,COc1cc(OC)cc(-c2cc3nc(C4CCN(C(=O)OC(C)(C)C)CC4)cc(=O)n3[nH]2)c1,1.65 µM (active)
25,COc1cc(/C=C(/NC(=O)c2ccc(Cl)cc2Cl)C(=O)O)cc(OC)c1OC,inactive
26,COc1ccc(CCNC(=O)CCCCn2c(=O)[nH]c3ccccc3c2=O)cc1OC,inactive

row,SMILES,Potency
1,CCOc1ccc(N/C=C/C(=O)c2cc(OC)c(OC)c(OC)c2)cc1,inactive
2,Cc1cc(NC(=O)[C@H](C)NC(=O)c2ccco2)ccc1Br,inactive
3,Cc1cc(=O)n2nc(N3CCCC(C(=O)NCc4cccc(Cl)c4)C3)sc2n1 (centres undefined),inactive
4,CC(=O)Nc1ccc(NC(=O)CCCNC(=O)c2ccc(Cl)cc2)cc1,inactive
5,CCCCc1ccc(NC(=O)NCc2cccnc2)cc1,inactive
6,CCn1c(SCC(=O)NC2CC2)nnc1-c1ccccn1,inactive
7,COC(=O)C(C)n1cnc2c(nnn2-c2ccc(F)cc2)c1=O (centres undefined),inactive
8,Cc1cccn2c(=O)c(C=O)c(Nc3ccc(S(N)(=O)=O)cc3)nc12,5.86 µM (active)
9,O=C(CSc1ncn[nH]1)Nc1nc(-c2cccc([N+](=O)[O-])c2)cs1,inactive
10,Cc1nc(C(=O)NCc2ccccc2)sc1C1(C)CC(c2cccnc2)=NO1 (centres undefined),inactive
11,CCOC(=O)C1(CCOC)CCN(Cc2cc3ccccc3s2)CC1,inactive
12,COc1cc(OC)c(-n2c(C)cc(C=O)c2C)cc1Cl,13.1 µM (active)
13,O=C(NCC1CCN(Cc2ccccc2Cl)CC1)Nc1cccc(Cl)c1,1.65 µM (active)
14,O=C(NCc1cccc(Cl)c1)C1=CC=CN2CCS(=O)(=O)N=C12,inactive
15,O=C1c2ccccc2NC(c2ccccc2O)N1NS(=O)(=O)c1ccccc1 (centres undefined),inactive
16,COc1cc(C(=O)NN(CCC#N)C2=NS(=O)(=O)c3ccccc32)cc(OC)c1OC,inactive
17,Cc1cc(C(=O)OCC(=O)N2c3ccccc3NC(=O)C2(C)C)c(C)n1-c1ccccc1,inactive
18,COc1ccccc1C(=O)NCCn1cc(SCC(=O)NCc2ccco2)c2ccccc21,inactive
19,COc1cccc(NC(=O)c2cc(S(=O)(=O)N3CCc4ccccc43)cn2C)c1,inactive
20,CCCCCCCC(=O)OC(CN1CCCCCC1)CN1CCCC1=O (centres undefined),inactive
21,CC12C(=O)N(c3ccccc3)C(=O)C1C(c1ccccc1)N1CCCN12 (centres undefined),inactive
22,O=C(Cc1ccc(-c2ccccc2)cc1)NC(c1ccccc1)c1ccccc1,inactive
23,CCOC(=O)C1=C(COC(=O)[C@H](C)NS(=O)(=O)c2ccccc2F)NC(=O)NC1C (some centres undefined),inactive
24,COc1ccc(C(=O)N2CCC(C(=O)Nc3ccc(C)cc3)CC2)cc1,inactive
25,Cc1cc(NC(=O)COc2ccccc2C#N)no1,inactive
26,CCCC(C(=O)OCCN(CC)CC)(c1ccccc1)c1ccccc1,10.7 µM (active)
